In PubChem BioAssay (NCI) one finds growth data, which are given here for 40 compounds.

Values joined by “and” are separate entries in the source; they are usually repeats but may differ in a detail not shown here. Equal entries are not always repeated. The panel holds about 83,000 compounds, 20% with a hit somewhere; the sample as a whole holds those more often.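 Single-dose data. Exposure time 48 hours. Values below 10 considered active.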 More than one record can exist for a structure, and the calls need not agree. Active and inactive are the calls of the source.

This assay concerns SK-MEL-2 melanoma. Kind of assay: NCI-60 one-dose screen, 48 h (100 = growth as untreated, 0 = no growth, -100 = all killed). The note with it: 10 µM unless noted. As for the experimental part:
Growth inhibition of the SK-MEL-2 human tumor cell line is measured as a screen for anti-cancer activity. Cells are grown in 96 well plates and exposed to the test compound for 48 hours. Compounds are tested at a single concentration, which is 10^-5 M for most compounds. The reported endpoint is percent growth (GI% or GIPRCNT), where numbers from 0 - 100% represent growth inhibition, and numbers from -100% - 0 represent cell death. For example, a value of 40 represents 60% growth inhibition. A value of 0 means no net growth occurred over the course of the experiment. A value of -40 indicates 40% of cells at the beginning of the experiment died by the end of the experiment. A value of -100 means all cells are dead at the end of the experiment.
NCI-60 Human Tumor Cell Lines Screen was performed using the standard one-dose NCI protocol, which is described in more detail at https://dtp.cancer.gov/discovery_development/nci-60/default.htm.
Compounds with GIPRCNT values below 10 were considered active. Activity score was based on GIPRCNT using the following formula: […]
Score is 0 for GIPRCNT values of 100 or above, 50 for GIPRCNT values of 0, and 100 for GIPRCNT values of -100.
For the compound `Cc1cc(I)nc2ccccc12`, the growth was 110% (inactive).

For `O=C1C=CC(=O)N1c1ccc(O)cc1`, the growth was 107% (inactive).

As for `Cc1onc(-c2ccccc2)c1C(=O)N/N=C/c1cc(Cl)cc(Cl)c1O`, the growth was 37.7% (inactive).

With `N=C(N)Sc1cccc[n+]1[O-]`, the growth is 59% (inactive).

For the compound `CN1CSC(=S)N(Cc2ccccc2)C1`, the growth is 73.3% (inactive).

Take `CCc1oc2ccccc2c1C(=O)c1cc(Br)c(O)c(Br)c1`: the growth was 59.6% (inactive).

In the case of `CCCC[n+]1c(/C=C\c2c(OC)cc(OC)cc2OC)ccc2ccccc21`, the growth is -44.7% (active).

For the compound `O=C1C=CC(=O)c2c(O)c(CO)c(CO)c(O)c21`, the growth was 119% (inactive).

`NCCCN(CCCN)CCCNCc1c2ccccc2c(CNCCCN(CCCN)CCCN)c2ccccc12`: the growth was 100% (inactive).

Turning to `N#CC(=C1SCS1)[N+](=O)[O-]`, the growth is 19.2% (inactive).

For the compound `C/C(=N\NC(=S)N1CC2CCC(CC2)C1)c1ccccn1`, the growth is 13.7% (inactive).

Take `CC(=O)c1ccc2c(c1)CCc1ccccc1-2`: the growth is 110% (inactive).

Take `CC1CC(C)(C)OB(OC(C)CC(C)(C)OB2OC(C)CC(C)(C)O2)O1` (stereo not given): the growth is 103% (inactive).

For `Cn1ccc(=Nc2ccc(NC(=O)c3ccc(N=c4ccn(C)c5ccc([N+](=O)[O-])cc45)cc3)cc2)cc1`, the growth is 91.1% (inactive).

For the compound `COc1cc(NCc2ccc3nc(N)nc(N)c3c2C)cc(OC)c1OC` (tested in a mixture with another compound), the growth is 61.8% (inactive).

For the compound `C(=N\Nc1ccc2ccccc2n1)/c1ccccn1`, the growth is 39.5% (inactive).

Regarding `Oc1ccc2ccccc2c1N=Nc1nccs1`, the growth is 153% (inactive).

Consider `CC1(C)OCC(COC(c2ccccc2)(c2ccccc2)c2ccccc2)O1` (stereo not given), for which the growth is 83.3% (inactive).

For `CCN(CC)c1ccc(/C=C\C(=O)c2ccc(NC(C)=O)cc2)cc1`, the growth was 76.8% (inactive).

For the compound `O=C(NNc1ccccc1)OCc1ccccc1`, the growth is 86.1% (inactive).

As to `CCN(CC)CC(O)CNc1ccc(NCC2CO2)c2c1C(=O)c1ccccc1C2=O` (stereo not given), the growth is -46.5% (active).

As to `S=C=Nc1ccc(N2CCOCC2)cc1`, the growth was 97.8% (inactive).

For the compound `O=C(CCl)N1c2ccccc2Sc2c1ccc1ccccc21`, the growth is 82.7% (inactive).

Consider `Oc1c(C(Nc2ccccc2)c2ccccc2)ccc2cccnc12` (stereo not given), for which the growth was 48% (inactive).

As to `OC(c1cc(-c2ccc(C(F)(F)F)cc2)nc(C(F)(F)F)c1)C1CCCCN1` (stereo not given), the growth is -61% (active) and 21.8% (inactive).

For the compound `CC(C)=C1C=C2CC[C@@H]3[C@](C)(CCC[C@@]3(C)C(=O)O)[C@H]2CC1`, the growth was 109% (inactive).

For the compound `CCN1CCCC(Nc2cc(C)nc(/N=C(/N)Nc3ccc(Cl)c(Cl)c3)n2)C1` (stereo not given), the growth was -72.7% (active).

Take `O=[N+]([O-])c1ccc([I+]c2ccccc2)cc1`: the growth is -17.9% (active).

On to `c1ccc(-c2cccc(-c3ccccn3)n2)nc1`, for which the growth was 16.6% (inactive).

For the compound `O=C1C(=O)c2cccnc2-c2ncccc21`, the growth was -11.1% (active).

Regarding `Oc1ccc(Cl)cc1C(c1cc(Cl)ccc1O)C(Cl)(Cl)Cl`, the growth is 49.2% (inactive).

As to `Cc1ccccc1N=C(N)Nc1ccccc1C` (tested in a mixture with another compound), the growth is 85.7% (inactive).

For `Clc1ccccc1C(c1ccccc1)(c1ccccc1)n1ccnc1`, the growth is 48.3% (inactive).

Consider `CC(C)Nc1ccc(Nc2ccc(NC(C)C)cc2)cc1`, for which the growth is 69.9% (inactive).

As to `CCCCCCCCCCCC[N+]1(CCCCCCCCCCCC)CCCC(C)C1` (stereo not given), the growth was -96.5% (active).

As for `CCCCCCCCCCCC[n+]1ccc(CCCCCCCCC)cc1`, the growth is -48.1% (active).

On to `CCCCC(C=O)(C=C=C(C)C)CC` (stereo not given), for which the growth was 111% (inactive).

Consider `CC(O)C(O)C(O)C(O)C(O)C(=O)NNc1ccccc1` (stereo not given), for which the growth was 106% (inactive).

Take `COc1cccc2c1C(=O)c1c(O)c3c(c(O)c1C2=O)C[C@@](O)(C(=O)CO)C[C@@H]3OC1CC(OC(C)=O)C(OC(C)=O)C(C)O1` (stereo not given in full): the growth was -0.534% (active).

On to `Nc1ccc(-c2ccc(N)c(S(=O)(=O)O)c2)cc1S(=O)(=O)O`, for which the growth was 127% (inactive).
